Source: PubChem BioAssay (NCI)
The panel holds about 83,000 compounds, 20% with a hit somewhere; the sample as a whole holds those more often.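 For each line, cells grew in 96-well plates with the test compound present at a single concentration for 48 hours.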 The source made the active and inactive calls. The calls were made as follows: active = growth percent below 10; inactive = the rest.

What was measured:
Assay in all cases: NCI-60 one-dose screen, 48 h (100 = growth as untreated, 0 = no growth, -100 = all killed)
Details in all cases: 10 µM unless noted
[1] = system: MOLT-4 leukemia
[2] = system: SR leukemia
[3] = system: RPMI-8226 leukemia
[4] = system: OVCAR-8 ovarian
[5] = system: OVCAR-5 ovarian
[6] = system: OVCAR-4 ovarian
[7] = system: SK-OV-3 ovarian
[8] = system: IGROV1 ovarian
[9] = system: OVCAR-3 ovarian
[10] = system: HS 578T breast
[11] = system: NCI/ADR-RES ovarian
[12] = system: T-47D breast
[13] = system: BT-549 breast
[14] = system: MDA-MB-435 melanoma
[15] = system: SW-620 colon
[16] = system: MCF7 breast
[17] = system: HCT-116 colon
[18] = system: HCC-2998 colon
[19] = system: KM12 colon

Measured: growth

[Cl][Hg][c]1cc(Br)cc(Br)c1
inactive: [3] 23% | [4] 70.4% | [5] 118% | [6] 48.5% | [7] 86.3% | [8] 16.5% | [10] 30.3% | [11] 81.1% | [12] 27.5% | [13] 48% | [14] 58.2% | [15] 29% | [16] 15.1% | [17] 64% | [18] 85.4% | [19] 70.4%
active: [1] 0.93% | [2] -16.6% | [9] -7.88%

CC(C)(N)Cc1ccccc1
inactive: [1] 103% | [2] 100% | [3] 99.9% | [4] 106% | [5] 109% | [6] 112% | [7] 106% | [8] 106% | [9] 112% | [10] 96.6% | [11] 111% | [12] 107% | [13] 101% | [14] 107% | [15] 105% | [16] 99.4% | [17] 101% | [18] 110% | [19] 105%

Fc1ccc2c(c1)c(-c1nc(-c3c[nH]c4ncccc34)cs1)cn2CCCCN1CCCCC1
inactive: [13] 75.7%
active: [1] -67.7% | [2] -60.2% | [3] -49.6% | [4] -82.9% | [5] -68.2% | [6] -23.8% | [7] -72.6% | [8] -60.5% | [9] -84.3% | [10] -28.6% | [11] -64.1% | [12] -68.8% | [14] -87.2% | [15] -73.7% | [16] -75.3% | [17] -97.9% | [18] -19% | [19] -66.9%

COc1ccc(N(CC(=O)NCCC[Te]c2ccccc2)C(=O)CNC(=O)OC(C)(C)C)cc1
active: [4] 9.87% | [7] -7.96% | [8] 4.89% | [11] 1.78% | [13] -47.8% | [16] 8.66% | [17] -3.11%
inactive: [1] 12.1% | [2] 12.7% | [3] 13% | [5] 22% | [6] 118% | [9] 103% | [10] 11.7% | [12] 109% | [14] 59.4% | [15] 53.1% | [18] 43.3% | [19] 19.3%

COC(=O)C12CC(NC(=O)c3csc([C@@H](C[C@H](C(C)C)N(C)C(=O)[C@@H](NC(=O)[C@H]4CCCCN4C)C(C)C)OC(C)=O)n3)(C1)C2
active: [9] -17.5% | [11] -4.67% | [13] -25.8% | [14] -43.7% | [17] 4.37%
inactive: [1] 14.3% | [2] 15.2% | [3] 17.8% | [4] 24.8% | [5] 46.8% | [6] 50.4% | [7] 13.2% | [8] 19.3% | [10] 35.3% | [12] 75.2% | [15] 27.4% | [16] 15.4% | [18] 10.4% | [19] 11.1%

Nc1cc2nc3ccccc3nc2cc1N
inactive: [1] 91.1% | [2] 82.4% | [3] 80% | [4] 83% | [5] 99.9% | [6] 84% | [7] 82.3% | [8] 96% | [9] 92.1% | [10] 76.8% | [11] 94.8% | [12] 52.7% | [13] 94% | [14] 109% | [15] 98% | [16] 23.5% | [17] 74.9% | [18] 96.8% | [19] 91.6%

C=C1[C@@H](C)[C@H]2[C@H](Cc3ccccc3)NC(=O)[C@]23[C@@H](O)/C=C/[C@@](C)(O)C(=O)[C@@H](C)C/C=C/[C@H]3[C@@H]1O
inactive: [1] 61.5% | [2] 64.3% | [3] 68.4% | [4] 69.3% | [5] 38.1% | [6] 53.7% | [7] 38.1% | [8] 70.5% | [9] 46.2% | [11] 94.6% | [12] 48.3% | [13] 63.1% | [14] 80.5% | [15] 41.8% | [16] 63.8% | [17] 50.1% | [18] 62.4% | [19] 81.5%
active: [10] -11.7%

c1cnc2[nH]cc(-c3csc(-c4cn(CCCCN5CCCCC5)c5ccccc45)n3)c2c1
active: [2] -23.5%
inactive: [1] 56.4% | [3] 52.5% | [4] 87.3% | [5] 96.3% | [6] 83.8% | [7] 109% | [8] 44.9% | [9] 90.5% | [10] 84.3% | [11] 89.8% | [12] 79.4% | [13] 105% | [14] 80.5% | [15] 76.8% | [16] 58.9% | [17] 81.8% | [18] 95.6% | [19] 85.5%

CC(=O)[O][Hg][O]C(C)=O
inactive: [1] 84.8% | [2] 11.9% | [3] 90.1% | [4] 98.7% | [5] 115% | [6] 94.3% | [7] 97.8% | [8] 53.2% | [9] 34.5% | [10] 106% | [11] 108% | [12] 52.9% | [13] 103% | [14] 85.7% | [15] 85.6% | [16] 55.9% | [17] 95.7% | [18] 120% | [19] 87.5%

O=C1C(=Cc2cn(Cc3ccccc3)c3ccccc23)C(=O)N(Cc2ccccc2)C(=O)N1Cc1ccccc1
active: [5] -7.28%
inactive: [1] 95.2% | [2] 87.2% | [3] 93.2% | [4] 83.5% | [6] 57.3% | [7] 47.7% | [8] 75.8% | [9] 97.7% | [10] 90.7% | [11] 106% | [12] 51.7% | [13] 118% | [14] 108% | [15] 101% | [16] 80.3% | [17] 76.2% | [18] 97.4% | [19] 101%

c1cnc2[nH]cc(-c3csc(-c4cn(CCCCN5CCOCC5)c5ccccc45)n3)c2c1
active: [2] -20.1%
inactive: [1] 13.1% | [3] 32.6% | [4] 60.6% | [5] 72.5% | [6] 74.8% | [7] 81.1% | [8] 34.9% | [9] 59.8% | [10] 54.9% | [11] 69.4% | [12] 36.1% | [13] 79.6% | [14] 24.4% | [15] 18.1% | [16] 25.1% | [17] 40.3% | [18] 56.9% | [19] 24.1%

COc1ccc(-n2c(C)nc3cc(OC)c(OC)cc3c2=O)cc1OC
inactive: [1] 97.2% | [2] 95.5% | [3] 104% | [4] 102% | [5] 104% | [6] 101% | [7] 102% | [8] 102% | [9] 106% | [10] 101% | [11] 102% | [12] 91.4% | [13] 102% | [14] 104% | [15] 105% | [16] 91.8% | [17] 98.7% | [18] 109% | [19] 104%

CC[C@H](C)[C@H](NC(=O)[C@H]1CCCCN1C)C(=O)N(C)[C@H](C[C@@H](O)c1nc(C(=O)N[C@@H](Cc2ccccc2)C[C@H](C)C(=O)O)cs1)C(C)C
inactive: [1] 79% | [2] 29.2% | [3] 59.8% | [4] 93.5% | [5] 101% | [6] 98% | [7] 97% | [8] 76.6% | [9] 63.2% | [10] 75.7% | [11] 109% | [12] 81.5% | [13] 88.5% | [14] 18.9% | [15] 58.6% | [16] 29.9% | [17] 77.7% | [18] 99.9% | [19] 72.7%

CC(=O)O[C@H]1CC[C@@]2(C)C(=CC[C@H]3[C@@H]4C[C@@H](N5CC5)[C@H](C(C)=O)[C@@]4(C)CC[C@@H]32)C1
inactive: [1] 63.4% | [2] 58.6% | [3] 79.3% | [4] 88.5% | [5] 99.5% | [6] 80.3% | [7] 99.9% | [8] 86.2% | [9] 109% | [10] 98% | [11] 92.9% | [12] 88.3% | [13] 100% | [14] 99.9% | [15] 89.6% | [16] 72.8% | [17] 85.9% | [18] 106% | [19] 106%

CN[C@]1(c2ccccc2Cl)CCCC[C@H]1NCCCN1CCN(C)CC1
inactive: [1] 98.8% | [2] 111% | [3] 97.3% | [4] 97.2% | [5] 104% | [6] 101% | [7] 105% | [8] 103% | [9] 102% | [10] 94.1% | [11] 101% | [12] 103% | [13] 102% | [14] 103% | [15] 99.4% | [16] 102% | [17] 97.8% | [18] 99.5% | [19] 101%
